Source: PubChem BioAssay
This is a sample that favours compounds with a hit; in the whole collection about 3.6% have one here.
TRHR PAM: allosteric enhancers of human TRH receptor | P34981 | enhancement, % at 2 µM | AID 493056 | 360,000 tested, 0.66% active | TRHR cells, fluo-8 calcium fluorescence, EC20 TRH enhancement; in the data active = enhancement above about 30%; note: 0% is about no effect
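Enhancer read-out: after compound pinning and an initial kinetic agonist-mode read, an EC20 of TRH (10 nM final) was injected and fluo-8 calcium signal (Ex 480/Em 530) followed at 1 s/cycle for 100 cycles in TRHR-expressing cells.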
D1 antagonist: human D1 dopamine receptor antagonism; 360,000 tested, 3.2% active; P21728; HEK293 TREx D1 cells, calcium flux, dopamine EC80; hits give low values; activity change, negative = inhibition, % at 10 µM; AID 504652; in the data active = activity change below about -30%; note: % is set by controls: 0 for no effect and ±100 for the full control effect
Target sequence (P21728 whole entry, looked up): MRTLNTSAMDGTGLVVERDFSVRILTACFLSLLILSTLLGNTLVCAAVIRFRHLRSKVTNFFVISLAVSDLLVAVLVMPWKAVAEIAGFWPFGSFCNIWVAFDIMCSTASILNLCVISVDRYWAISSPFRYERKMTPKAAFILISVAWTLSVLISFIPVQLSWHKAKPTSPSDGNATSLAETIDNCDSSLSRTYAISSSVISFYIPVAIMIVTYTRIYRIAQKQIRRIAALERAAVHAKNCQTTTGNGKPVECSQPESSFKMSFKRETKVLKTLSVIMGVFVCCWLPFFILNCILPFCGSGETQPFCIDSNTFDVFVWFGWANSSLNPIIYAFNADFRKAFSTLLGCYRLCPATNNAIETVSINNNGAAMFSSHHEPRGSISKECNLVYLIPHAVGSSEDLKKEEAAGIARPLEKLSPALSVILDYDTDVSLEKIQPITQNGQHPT
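Tetracycline-induced HEK293 T-REx cells with force-coupled D1 receptor were loaded with a no-wash calcium dye. Compound was added after a 10 s baseline and read kinetically for 180 s; EC80 dopamine was then added and calcium flux followed another 180 s.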
LDHA block: inhibitors of human lactate dehydrogenase A; activity change, % (values are at about 110 or 230 µM); AID 1347041; 480,000 tested, 0.15% active; purified LDHA, NADH/diaphorase-resazurin fluorescence; hits give low values; P00338; in the data active = activity change below about -30%;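 note: plate controls were DMSO wells for no effect and wells without enzyme for full effect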
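Enzyme activity of human lactate dehydrogenase 5 (2 nM; 0.06 mM NADH, 0.2 mM pyruvate, 5 min, RT) is measured via a resazurin/diaphorase fluorescence readout of residual NADH.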
TRHR ag: agonists of human TRH receptor; P34981; TRHR cells, calcium flux fluo-8, FDSS agonist mode; activation, % at 2 µM; 360,000 tested, 0.18% active; AID 493084; note: 0% is about no effect
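TRHR-expressing cells, plated overnight in medium with 10% serum, were loaded with fluo-8 calcium dye at room temperature. After a 10 s baseline, library compound was pin-added and calcium release was recorded kinetically (ex 480/em 530) as agonist response.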
D1 potentiator: potentiators of human D1 dopamine receptor. 360,000 tested, 0.036% active. HEK293 TREx D1 cells, calcium flux, dopamine EC20 potentiation. P21728. potentiation, % at 10 µM; in the data active = potentiation above about 30%; note: 0% is about no effect
D1 agonist: agonists of human D1 dopamine receptor; HEK293 T-REx D1 cells, calcium flux, agonist mode; activation, % at 2 µM; 360,000 tested, 1% active; AID 504660; note: 0% is about no effect
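Tetracycline-induced HEK293 TREx D1 cells, force-coupled to calcium signalling, were dye-loaded with a no-wash calcium kit. Compound was pin-added after a 10 s baseline. Fluorescence was read kinetically at 1 cycle/s for 180 s, with calcium rises flagged as agonism.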
The depositor's hits bear a star; nt = no result shown; ! = not active in a repeat. Cut-off read from the data, not from the text of the source, unless noted: active = activation above about 30%; inactive = the rest.

SMILES | TRHR PAM | D1 antagonist | LDHA block | TRHR ag | D1 potentiator | D1 agonist
CCCN1CCC(N(C)C(=O)c2cc3ccccc3c(OC)n2)CC1 | nt | nt | -3 | nt | nt | nt
CSC1=NC(C(Cl)(Cl)Cl)N=C(c2ccc(C)cc2)N1 (stereo not given) | 1 | -85* | -2 | 0 | -5 | 0
CCOC(=O)c1cc2cc(C(F)(F)F)ccc2[nH]1 | nt | nt | -1 | nt | nt | nt
CC(C)c1ccc(-c2cc(=O)c3cc(NC(=O)C(C)(C)C)ccc3o2)cc1 | nt | nt | 2 | nt | nt | nt
Cc1cccc(-n2ncc3c(NC4CCCCCC4)ncnc32)c1 | nt | nt | 0 | nt | nt | nt
Cc1ccccc1Cn1c(CN2CCC(C(=O)NCCN(C)C)CC2)cc2ccccc21 | 3 | -8 | -3 | 4 | -3 | 45*
CCOc1ccc(CNC(=O)Cn2nc(C)c3c(C)n(-c4ccc(C)cc4)nc3c2=O)cc1 | -17 | -50*! | -13 | -1 | -2 | 1
Cc1cccc(NC(=O)CCN2CCCC(C)C2)c1 (stereo not given) | 0 | -72* | 1 | 0 | -9 | 2
CCC(NC(=O)c1cc(COc2cc(C)c(Cl)c(C)c2)on1)c1ccncc1 (stereo not given) | -1 | 65 | -3 | 3 | -4 | 36*
Cc1ccc(OCCC(=O)OCC(=O)Nc2ccc3c(c2)OCCO3)cc1 | -2 | -21 | -4 | 0 | -3 | 6
Cc1c(C(=O)NCc2ccco2)oc2c(F)cccc12 | 37* | -20 | 2 | 0 | -7 | 1
O=C(Nc1c[nH]c(=O)[nH]c1=O)c1ccccc1Cl | 30* | 3 | -6 | 0 | -2 | 1
COc1ccccc1NC(=O)c1ccc(NC(=O)COC(=O)C(C)C)cc1 | 34* | 3 | -2 | 0 | -5 | 2
S=C(NCCc1cccc(Cl)c1)NC1CCCCC1 | -10 | -38* | 2 | 1 | -2 | 7
O=C(C1=C[C@H](c2csc3ccccc23)C[C@H](OCc2ccc(CO)cc2)O1)N1CCN(Cc2ccc3c(c2)OCO3)CC1 | -6 | -34* | -1 | 1 | 4 | 0
O=C(O)CC1(CC(=O)Nc2ccc3ccccc3n2)CCCCC1 | 32* | 2 | -12 | 0 | -3 | 1
Cc1ccc(S(=O)(=O)NCC(=O)NCC(=O)NCCc2ccccc2F)cc1C | 3 | 12 | -8 | 0 | 4 | 0
COc1ccc(C(=O)Oc2ccc3c(=O)c(Oc4cccc(OC)c4)coc3c2)cc1 | nt | nt | 1 | nt | nt | nt
O=C1Nc2ccc(F)cc2C12Nc1ccccc1-c1nnc(SCc3ccccc3F)nc1O2 (stereo not given) | -4 | -19 | 10 | 0 | -3 | 2
c1ccc(-c2ccc(CNCc3cccnc3)o2)cc1 | nt | nt | -4 | nt | nt | nt
Cc1ccc(NC(=O)c2nc3ccccc3nc2N2CCN(C)CC2)c(C)c1 | nt | nt | 8 | nt | nt | nt
Cc1ccc(/C=N/NC(=O)CC#N)cc1 | nt | nt | -2 | nt | nt | nt
Cc1ccc(Cl)cc1N1CCN(C(=O)c2noc3c2CCc2sccc2-3)CC1 | nt | nt | -2 | nt | nt | nt
COc1cc(CNC2CCCc3ccccc32)cc(OC)c1 (stereo not given) | nt | nt | 1 | nt | nt | nt
COc1ccc(-c2nc(CSCC(=O)N3CCN(c4ccc(OC)cc4)CC3)c(C)o2)cc1 | 6 | -37* | 5 | 0 | -5 | 4
SMILES | TRHR PAM | D1 antagonist | LDHA block | TRHR ag | D1 potentiator | D1 agonist
Cc1cnc(NC(=O)CSc2ncc(-c3ccccc3)n2Cc2ccco2)s1 | 1 | -32* | 0 | 5 | -9 | 79*
CC(C)C(=O)C1=Cc2cccc([N+](=O)[O-])c2OC1N1CCOCC1 (stereo not given) | 5 | -36* | 1 | 2 | -1 | 0
O=C(NCCC(c1ccccc1)c1ccccc1)NNc1ccccn1 | nt | nt | 13 | nt | nt | nt
CCCn1c(N)c(N(CCOC)C(=O)c2cccnc2OCC)c(=O)[nH]c1=O | nt | nt | -1 | nt | nt | nt
C=CCOc1ccc(C(=O)Nc2ccccc2C(C)C)cc1 | nt | nt | -8 | nt | nt | nt
COC(=O)c1cc(C)nc2c1c(C)nn2-c1ccccc1 | -6 | -2 | 0 | -1 | -5 | 1
Cc1cc(C)cc(NC(=O)CCCn2c(=O)c3cccn3c3ccccc32)c1 | -3 | -71* | 1 | 0 | -5 | 5
CC1CCN(C(=O)c2nn(C)c3c2CCc2sccc2-3)CC1 | nt | nt | 45 | nt | nt | nt
Cc1ccc(C2NC(=O)N(C)C3=C2C(=O)N(c2ccc(C)cc2)C3)cc1 (stereo not given) | nt | nt | 0 | nt | nt | nt
COc1ccc(C(=O)C2CCCN(Cc3ccc(C#CCCO)cc3)C2)cc1F (stereo not given) | 1 | -37* | -6 | -1 | -3 | 27
CCN1CCN(C(C(=O)O)c2c[nH]c3ccc(NC(=O)CCC(=O)O)cc23)CC1 (stereo not given) | nt | nt | 1 | nt | nt | nt
Cc1nnc2ccc(N3CCN(C(=O)c4ccccc4)CC3)nn12 | 0 | -62* | 0 | 0 | -2 | 0
O=C(CSc1nc(Cl)nc2nc[nH]c12)Nc1cccc(Cl)c1 | nt | nt | -35* | nt | nt | nt
O=C(NC12CC3CC(CC(C3)C1)C2)c1csc2c1CCCC2 | nt | nt | 4 | nt | nt | nt
N#C/C(=C/c1ccc([N+](=O)[O-])cc1)c1ccc(C(F)(F)F)cn1 | nt | nt | 8 | nt | nt | nt
Cc1nn(C(=O)COc2ccc(Cl)cc2)c(C)c1Sc1ccccc1 | -5 | -37* | 1 | 0 | -4 | 12
Cc1cc(C)c2c(N)c(-c3ccc(C#N)cc3)sc2n1 | nt | nt | -1 | nt | nt | nt
Cc1cc(NC(=O)CSc2nc3ccccc3c(=O)n2CCCC(=O)NCc2ccccc2)n[nH]1 | -3 | -35* | -9 | 1 | -5 | 4
CN1CCN(Cc2ccc(CNCc3ccc(C#N)cc3)cc2)CC1 | nt | nt | -1 | nt | nt | nt
CCC(NC(=O)c1cc(COc2ccc(OC)cc2Cl)on1)c1ccncc1 (stereo not given) | 4 | -26 | 2 | 1 | -2 | 25
FC(F)Sc1ccc(NC(=S)NCc2ccccc2)cc1 | -3 | -32* | -7 | 1 | -13 | 16
COc1cc2ccccc2cc1C(=O)N(CCN(C)C)c1nc2c(F)cc(F)cc2s1 | 0 | -36* | 0 | 0 | -6 | 1
Nc1ccc(NC(=O)NC2CCCCC2)cc1[N+](=O)[O-] | -12 | -77* | 1 | -3 | -3 | 1
Cc1noc(C)c1C(=O)Nc1nc(-c2ccc([N+](=O)[O-])cc2)cs1 | -6 | -51* | -3 | 0 | -8 | 25
CC(C)(c1nnnn1-c1ccc(Cl)cc1)N1CCOCC1 | nt | nt | 14 | nt | nt | nt
